Experimental data as given in PubChem BioAssay AID504424 (National Center for Advancing Translational Sciences (NCATS), 2011).
The other results are listed elsewhere or left out. Calls of active or inactive are those of the source.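 Rule for the calls: active = compounds that showed inhibition of Dyrk1a and received a fitted potency; inactive = compounds that showed no inhibition.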

target: Dual specificity tyrosine-phosphorylation-regulated kinase 1A (Homo sapiens) (UniProt Q13627); experiment: Kinase Inhibition Study on Inhibitors of Dyrk1a (Reaction Biology data); details: Reaction Biology kinase assay, 10 uM ATP
Excerpt: NIH Molecular Libraries Probe Production Centers Network [MLPCN] NIH Chemical Genomics Center [NCGC] MLPCN Grant: 1R03MH084827-01 Assay Submitter (PI): Tom Misteli NCGC Assay Overview: Alternative splicing of pre-mRNAs plays a major role in the regulation of eukaryotic gene expression. Alternative splicing is now thought to be one of the primary reasons for the complexity of higher organisms leading to an average of three protein isoforms per gene. Aberrant splicing can lead to a number of diseases and is known to play a role in rare genetic diseases such as progeria syndrome. Hutchinson-Gilford Progeria Syndrome (HGPS) is a pediatric premature aging disease caused by a spontaneous mutation in the lamin A/C (LMNA) gene due to a single point mutation in the lamin A gene effecting 1 in 4 million people. To identify both specific splicing modulators of the lamin A gene as well as general splicing modulators, a cell-based HTS assay was developed using a minigene reporter system (AIDs, 1459 & 1487). […] The Clk family is part of the CMGC group of protein kinases which includes Dyrks and are essential kinases found in all eukaryotes. […] This AID is to summarize the activity of these analogs in Dyrk1a.
All kinase reactions were performed using 10 uM ATP in the assay. 100% activity was taken from kinase reactions with DMSO alone (the vehicle used for compound stock solutions).

Potency, active:
c1nc(N2CCOCC2)c2cc(-c3ccc4c(c3)OCO4)ccc2n1 723 nM
c1coc(CCNc2ncnc3ccc(-c4ccc5c(c4)OCO5)cc23)c1 74 nM
CN(Cc1cncn1C)c1ncnc2ccc(-c3ccc4c(c3)OCO4)cc12 2450 nM
CC(Nc1ncnc2ccc(-c3ccc4c(c3)OCO4)cc12)c1ccco1 (centres undefined) 5600 nM
